# From PubChem BioAssay (EPA / NIEHS)
# Records with an inconclusive call do not appear. Calls of active or inactive are those of the source. The calls were made as follows: active = hit-call score of the fitted dose curve at least 0.9, where 1 is the maximum; inconclusive = response in the unintended direction; inactive = score below 0.9.
# Columns and labels:
# [1] = molecular target: Adra2b (gene 24174) (UniProt P19328); experiment: NVS_GPCR_rmAdra2B: NovaScreen (NVS) G Protein-Coupled Receptor Assay for hybird cells Adrenergic, Alpha 2B Receptor (Adra2B) (AID 2283306)
# Method in brief: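 Compounds screened first at 25 uM in duplicate, with actives followed up in concentration-response; specific radioligand displacement from hybrid neuroglioma/blastoma cell membrane preparations measured by filter scintillation counting after 1 h, normalized to DMSO.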
# [2] = molecular target: rat Glutamate Metabotropic Receptor 5 (MGluR5), Grm5 (gene 24418) (UniProt P31424); experiment: NVS_GPCR_rmMGluR5: NovaScreen (NVS) G Protein-Coupled Receptor Assay for rat Glutamate Metabotropic Receptor 5 (MGluR5) (AID 2283307)
# Method in brief: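 Compounds first screened in duplicate at 25 uM, then in concentration series up to 50 uM if over threshold. Radioligand displacement on rat whole-brain membranes, filtration and scintillation counting after 1.5 h; binding loss relative to DMSO.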
# [3] = molecular target: rat Neurokinin-1 Receptor (NK1), Tacr1 (gene 24807) (UniProt P14600); experiment: NVS_GPCR_rNK1: NovaScreen (NVS) G Protein-Coupled Receptor Assay for rat Neurokinin-1 Receptor (NK1) (AID 2283309)
# Method in brief: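 Competitive radioligand binding to NK1 in rat submaxillary membranes, 1 h incubation, filtration and scintillation read-out. Compounds first screened at 25 uM in duplicate, then concentration-response for actives; signal loss relative to DMSO.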
# [4] = molecular target: rat Neurokinin-3 Receptor (NK3), Tacr3 (gene 24808) (UniProt P16177); experiment: NVS_GPCR_rNK3: NovaScreen (NVS) G Protein-Coupled Receptor Assay for rat Neurokinin-3 Receptor (NK3) (AID 2283310)
# Method in brief: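 Filter-based radioligand displacement on rat cortex membrane preparations, read by scintillation 2 h post-dose. Chemicals first tested in duplicate at 25 uM; actives followed up in concentration series with a 50 uM maximum.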
# [5] = molecular target: rat Opioid Receptor, Non-selective Sodium (Na+) Binding, Oprm1 (gene 25601) (UniProt P33535); experiment: NVS_GPCR_rOpiate_NonSelectiveNa: NovaScreen (NVS) G Protein-Coupled Receptor Assay for rat Opioid Receptor, Non-selective Sodium (Na+) Binding (AID 2283311)
# Method: NVS_GPCR_rOpiate_NonSelectiveNa is a biochemical, single-readout assay that uses extracted gene-proteins from Rat forebrain membranes in a tissue-based cell-free assay. Measurements were taken 1.5 hours after chemical dosing in a 48-well plate.NVS_GPCR_rOpiate_NonSelectiveNa is one of one assay component(s) measured or calculated from the NVS_GPCR_rOpiate_NonSelectiveNa assay. It is designed to make measurements of radioligand binding, a form of binding reporter, as detected with scintillation counting signals by Filter-based radiodetection technology.Data from the assay component NVS_GPCR_rOpiate_NonSelectiveNa was analyzed into 1 assay endpoint. This assay endpoint, NVS_GPCR_rOpiate_NonSelectiveNa, was analyzed in the positive analysis fitting direction relative to DMSO as the negative control and baseline of activity. Using a type of binding reporter, loss-of-signal activity can be used to understand changes in the binding as they relate to the gene Oprm1. Furthermore, this assay endpoint can be referred to as a primary readout, because the performed assay has only produced 1 assay endpoint. To generalize the intended target to other relatable targets, this assay endpoint is annotated to the gpcr intended target family, where the subfamily is rhodopsin-like receptor.
# Binding assays used specific radioligands (tritiated, iodinated) with non-radioactive competitive displacement ligands in agonist or antagonist protocols (as indicated) and various reference compounds and inhibitors to titrate specific binding to receptors and transporters. Most enzyme assays (CYPs, kinases, phosphatases, proteases, HDACs) used recombinant protein and specific substrates (fluorescence mostly, some colorimetric and radioactive) and inhibitors, followed by a biochemical separation of substrate and product. All assays for the biochemical HTS were initially run in duplicate at a single concentration (10 uM for CYP450 assays and 25 uM for all others). Assay-chemical combinations meeting a pre-defined threshold (e.g., 30% inhibition and other criteria defined below) were then run in singleton concentration-response format with maximum concentration of 20 uM for CYPs and 50 uM for all others. Each assay was run with positive and negative controls, and concurrent controls on every plate. The follow-up (secondary) screen tested active chemical-pairs in concentration series, as well as a few additional assays not tested in the primary screen, some selected negative inactives, and several cases re-run in the concentration series for confirmatory purposes.
# [6] = molecular target: rat Neonicotinoid receptor (NNR), Chrna7 (gene 25302) (UniProt Q05941); experiment: NVS_LGIC_rNNR_BungSens: NovaScreen (NVS) Ligand-Gated Ion Channel Assay for rat Neonicotinoid receptor (NNR) (AID 2283315)
# Method in brief: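 Rat cortical membrane preparation incubated 2.5 h with tritiated or iodinated radioligand and test chemical. Bound radioactivity was filtered and counted by scintillation, and displacement was analysed against DMSO.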
# [7] = molecular target: rat Vasopressin 1 Receptor (V1), Avpr1a (gene 25107) (UniProt P30560); experiment: NVS_GPCR_rV1: NovaScreen (NVS) G Protein-Coupled Receptor Assay for rat Vasopressin 1 Receptor (V1) (AID 2283316)
# Method in brief: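 Concentration-response up to 50 uM for chemicals passing a threshold such as 30% inhibition in an initial duplicate 25 uM screen. Displacement of radioligand from rat liver membranes measured after 1.5 h by filtration and scintillation.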
# [8] = molecular target: Metabotropic glutamate receptor 1 (Rattus norvegicus) (UniProt P23385); experiment: NVS_GPCR_rmMGluR1: NovaScreen (NVS) G Protein-Coupled Receptor Assay for rat Glutamate Metabotropic Receptor 1 (MGluR1) (AID 2283305)
# Method: NVS_GPCR_rmMGluR1 is a biochemical, single-readout assay that uses extracted gene-proteins from Rat cerebellum in a tissue-based cell-free assay. Measurements were taken 1 hour after chemical dosing in a 96-well plate.NVS_GPCR_rmMGluR1 is one of one assay component(s) measured or calculated from the NVS_GPCR_rmMGluR1 assay. It is designed to make measurements of radioligand binding, a form of binding reporter, as detected with scintillation counting signals by Filter-based radiodetection technology.Data from the assay component NVS_GPCR_rmMGluR1 was analyzed into 1 assay endpoint. This assay endpoint, NVS_GPCR_rmMGluR1, was analyzed in the positive analysis fitting direction relative to DMSO as the negative control and baseline of activity. Using a type of binding reporter, loss-of-signal activity can be used to understand changes in the binding as they relate to the gene Grm1. Furthermore, this assay endpoint can be referred to as a primary readout, because the performed assay has only produced 1 assay endpoint. To generalize the intended target to other relatable targets, this assay endpoint is annotated to the gpcr intended target family, where the subfamily is metabotropic glutamate receptor. […]
# [9] = molecular target: rat Somatostatin Receptor (SST), Sstr1 (gene 25033) (UniProt P28646); experiment: NVS_GPCR_rSST: NovaScreen (NVS) G Protein-Coupled Receptor Assay for rat Somatostatin Receptor (SST) (AID 2283314)
# Method in brief: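 Single-concentration duplicate screen (25 uM), then concentration-response up to 50 uM for chemicals passing a threshold such as 30% inhibition. Membranes came from rat forebrain. Binding was measured 1 h post-dose by filter radiodetection and scintillation, relative to DMSO.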
# [10] = molecular target: rat Histamine Receptor (H3), Hrh3 (gene 85268) (UniProt Q9QYN8); experiment: NVS_GPCR_rH3: NovaScreen (NVS) G Protein-Coupled Receptor Assay for rat Histamine Receptor (H3) (AID 2283303)
# Method in brief: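 Filter-binding radioligand competition on rat forebrain membranes, 1 h incubation; compounds screened at 25 µM in duplicate and followed in concentration series to 50 µM, loss of bound signal vs DMSO.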
# Chain of rat Neurokinin-1 Receptor (NK1), Tacr1 (gene 24807) (P14600 whole entry, looked up): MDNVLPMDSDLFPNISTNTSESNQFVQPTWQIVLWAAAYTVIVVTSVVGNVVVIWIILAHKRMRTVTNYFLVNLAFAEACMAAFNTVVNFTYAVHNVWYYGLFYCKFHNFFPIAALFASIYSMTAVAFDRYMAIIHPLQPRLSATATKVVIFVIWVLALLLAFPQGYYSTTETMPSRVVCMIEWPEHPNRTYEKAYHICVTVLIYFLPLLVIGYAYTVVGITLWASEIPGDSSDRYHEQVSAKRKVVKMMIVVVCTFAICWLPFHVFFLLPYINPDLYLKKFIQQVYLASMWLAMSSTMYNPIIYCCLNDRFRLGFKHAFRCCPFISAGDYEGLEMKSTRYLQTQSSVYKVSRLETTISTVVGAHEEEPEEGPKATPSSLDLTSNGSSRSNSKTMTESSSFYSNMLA
# Chain of rat Neonicotinoid receptor (NNR), Chrna7 (gene 25302) (Q05941 whole entry, looked up): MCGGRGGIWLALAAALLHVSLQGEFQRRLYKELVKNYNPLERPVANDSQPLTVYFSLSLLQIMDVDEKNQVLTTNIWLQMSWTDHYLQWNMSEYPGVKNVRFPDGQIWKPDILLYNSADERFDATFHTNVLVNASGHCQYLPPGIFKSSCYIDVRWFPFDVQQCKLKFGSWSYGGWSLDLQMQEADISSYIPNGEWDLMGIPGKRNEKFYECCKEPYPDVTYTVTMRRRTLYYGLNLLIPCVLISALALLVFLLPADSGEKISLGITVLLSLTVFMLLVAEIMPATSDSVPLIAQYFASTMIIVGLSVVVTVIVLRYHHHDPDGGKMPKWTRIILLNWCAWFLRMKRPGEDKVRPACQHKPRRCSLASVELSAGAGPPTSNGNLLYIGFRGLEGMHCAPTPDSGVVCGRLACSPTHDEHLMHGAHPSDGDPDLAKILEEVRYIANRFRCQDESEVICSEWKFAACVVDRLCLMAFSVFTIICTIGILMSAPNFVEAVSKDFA
# Chain of rat Somatostatin Receptor (SST), Sstr1 (gene 25033) (P28646 whole entry, looked up): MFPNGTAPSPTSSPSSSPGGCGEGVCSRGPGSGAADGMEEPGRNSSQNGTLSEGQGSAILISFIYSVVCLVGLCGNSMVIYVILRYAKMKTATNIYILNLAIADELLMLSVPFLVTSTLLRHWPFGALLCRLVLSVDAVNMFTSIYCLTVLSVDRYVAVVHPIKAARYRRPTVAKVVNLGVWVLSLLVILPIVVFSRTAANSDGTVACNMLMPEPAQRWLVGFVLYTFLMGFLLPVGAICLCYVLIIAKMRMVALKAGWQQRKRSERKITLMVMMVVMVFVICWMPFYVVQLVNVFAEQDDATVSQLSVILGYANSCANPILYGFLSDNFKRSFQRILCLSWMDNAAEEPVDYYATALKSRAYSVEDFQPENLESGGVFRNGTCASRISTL
# Chain of Adra2b (gene 24174) (P19328 whole entry, looked up): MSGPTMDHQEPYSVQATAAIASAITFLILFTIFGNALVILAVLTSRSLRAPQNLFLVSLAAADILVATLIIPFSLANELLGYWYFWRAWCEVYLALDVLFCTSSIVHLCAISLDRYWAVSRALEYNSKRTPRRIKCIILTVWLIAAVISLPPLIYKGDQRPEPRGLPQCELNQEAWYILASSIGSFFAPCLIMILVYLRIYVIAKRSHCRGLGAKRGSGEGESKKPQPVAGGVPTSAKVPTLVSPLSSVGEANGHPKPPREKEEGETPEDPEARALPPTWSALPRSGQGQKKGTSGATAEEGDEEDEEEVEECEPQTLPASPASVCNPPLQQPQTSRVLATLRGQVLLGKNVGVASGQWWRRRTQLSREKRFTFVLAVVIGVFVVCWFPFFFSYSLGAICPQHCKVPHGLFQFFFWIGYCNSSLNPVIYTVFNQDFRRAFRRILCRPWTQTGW
# Chain of rat Opioid Receptor, Non-selective Sodium (Na+) Binding, Oprm1 (gene 25601) (P33535 whole entry, looked up): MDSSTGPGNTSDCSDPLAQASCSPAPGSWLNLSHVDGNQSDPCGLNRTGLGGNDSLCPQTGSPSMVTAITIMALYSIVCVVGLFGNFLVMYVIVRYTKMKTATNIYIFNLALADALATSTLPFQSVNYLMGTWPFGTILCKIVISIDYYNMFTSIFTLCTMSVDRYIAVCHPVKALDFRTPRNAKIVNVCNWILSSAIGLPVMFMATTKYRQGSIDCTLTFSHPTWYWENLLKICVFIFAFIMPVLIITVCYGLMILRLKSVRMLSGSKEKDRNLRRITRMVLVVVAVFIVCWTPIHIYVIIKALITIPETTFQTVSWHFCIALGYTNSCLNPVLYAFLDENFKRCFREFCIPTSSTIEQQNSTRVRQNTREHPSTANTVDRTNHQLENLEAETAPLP
# Chain of rat Glutamate Metabotropic Receptor 5 (MGluR5), Grm5 (gene 24418) (P31424 whole entry, looked up): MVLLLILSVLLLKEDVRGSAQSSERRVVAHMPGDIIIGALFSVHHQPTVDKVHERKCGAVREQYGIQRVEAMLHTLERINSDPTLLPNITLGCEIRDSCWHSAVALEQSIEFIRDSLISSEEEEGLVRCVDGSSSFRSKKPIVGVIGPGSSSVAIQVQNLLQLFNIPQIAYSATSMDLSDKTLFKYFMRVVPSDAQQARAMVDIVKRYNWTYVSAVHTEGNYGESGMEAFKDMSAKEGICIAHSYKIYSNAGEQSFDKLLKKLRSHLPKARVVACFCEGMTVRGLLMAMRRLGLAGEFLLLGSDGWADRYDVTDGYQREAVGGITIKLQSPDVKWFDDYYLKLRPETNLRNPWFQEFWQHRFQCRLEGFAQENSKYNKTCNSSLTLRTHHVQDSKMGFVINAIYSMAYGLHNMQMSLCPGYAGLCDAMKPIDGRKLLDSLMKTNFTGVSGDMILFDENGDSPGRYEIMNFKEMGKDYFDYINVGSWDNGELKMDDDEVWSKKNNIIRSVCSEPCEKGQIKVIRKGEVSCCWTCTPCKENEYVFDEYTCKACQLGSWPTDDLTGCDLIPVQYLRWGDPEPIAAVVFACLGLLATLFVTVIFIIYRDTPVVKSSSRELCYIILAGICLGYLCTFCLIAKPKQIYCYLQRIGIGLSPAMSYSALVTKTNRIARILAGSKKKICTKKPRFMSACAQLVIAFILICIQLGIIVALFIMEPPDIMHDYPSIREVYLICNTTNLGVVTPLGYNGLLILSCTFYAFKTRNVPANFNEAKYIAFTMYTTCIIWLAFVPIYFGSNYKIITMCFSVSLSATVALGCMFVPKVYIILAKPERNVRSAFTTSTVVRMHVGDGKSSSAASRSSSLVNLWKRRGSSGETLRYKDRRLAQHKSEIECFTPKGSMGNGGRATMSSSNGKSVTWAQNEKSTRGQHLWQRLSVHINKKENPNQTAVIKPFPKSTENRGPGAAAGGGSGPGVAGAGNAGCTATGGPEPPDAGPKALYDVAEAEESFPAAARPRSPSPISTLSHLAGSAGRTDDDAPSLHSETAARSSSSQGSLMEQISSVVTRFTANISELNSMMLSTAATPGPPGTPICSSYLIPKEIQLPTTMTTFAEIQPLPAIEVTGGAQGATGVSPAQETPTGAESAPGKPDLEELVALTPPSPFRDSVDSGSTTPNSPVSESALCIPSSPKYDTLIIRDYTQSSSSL
# Chain of rat Neurokinin-3 Receptor (NK3), Tacr3 (gene 24808) (P16177 whole entry, looked up): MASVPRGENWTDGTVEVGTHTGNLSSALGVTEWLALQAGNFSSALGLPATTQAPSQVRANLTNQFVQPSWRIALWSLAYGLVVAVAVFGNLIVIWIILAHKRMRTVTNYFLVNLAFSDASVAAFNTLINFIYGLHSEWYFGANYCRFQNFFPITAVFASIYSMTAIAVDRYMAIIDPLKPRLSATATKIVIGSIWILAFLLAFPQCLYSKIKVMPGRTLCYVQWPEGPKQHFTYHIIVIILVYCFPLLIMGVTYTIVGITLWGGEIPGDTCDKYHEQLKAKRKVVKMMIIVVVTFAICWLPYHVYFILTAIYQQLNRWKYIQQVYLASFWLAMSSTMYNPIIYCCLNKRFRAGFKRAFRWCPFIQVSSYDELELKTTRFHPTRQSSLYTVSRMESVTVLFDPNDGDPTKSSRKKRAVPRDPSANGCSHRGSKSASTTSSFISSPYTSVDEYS
# Chain of rat Vasopressin 1 Receptor (V1), Avpr1a (gene 25107) (P30560 whole entry, looked up): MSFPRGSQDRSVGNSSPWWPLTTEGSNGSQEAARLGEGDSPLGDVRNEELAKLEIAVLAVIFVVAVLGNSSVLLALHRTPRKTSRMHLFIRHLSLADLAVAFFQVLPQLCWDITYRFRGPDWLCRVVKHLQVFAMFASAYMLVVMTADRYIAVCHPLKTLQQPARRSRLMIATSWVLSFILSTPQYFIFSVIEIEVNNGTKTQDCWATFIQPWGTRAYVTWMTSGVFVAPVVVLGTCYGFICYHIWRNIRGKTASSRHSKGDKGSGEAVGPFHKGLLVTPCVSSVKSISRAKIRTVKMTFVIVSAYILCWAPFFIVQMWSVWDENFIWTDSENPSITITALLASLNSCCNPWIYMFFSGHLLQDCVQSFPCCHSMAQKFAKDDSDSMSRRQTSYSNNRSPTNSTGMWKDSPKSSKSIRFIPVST
# Chain of rat Histamine Receptor (H3), Hrh3 (gene 85268) (Q9QYN8 whole entry, looked up): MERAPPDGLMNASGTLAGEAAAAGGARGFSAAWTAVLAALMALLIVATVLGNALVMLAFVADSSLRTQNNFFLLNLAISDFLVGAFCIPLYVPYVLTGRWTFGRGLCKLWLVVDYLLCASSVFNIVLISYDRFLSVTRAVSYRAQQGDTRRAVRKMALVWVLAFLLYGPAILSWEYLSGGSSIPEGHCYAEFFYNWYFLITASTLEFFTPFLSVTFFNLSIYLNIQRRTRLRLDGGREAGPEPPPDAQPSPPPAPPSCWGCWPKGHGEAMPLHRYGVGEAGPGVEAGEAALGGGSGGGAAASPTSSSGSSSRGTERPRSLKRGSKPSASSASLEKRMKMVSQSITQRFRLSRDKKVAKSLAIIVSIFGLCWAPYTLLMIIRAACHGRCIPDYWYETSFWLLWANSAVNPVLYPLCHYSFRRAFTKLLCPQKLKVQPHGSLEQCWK
compound,measurement,setting,value
CC#C[C@]1(O)CC[C@H]2[C@@H]3CCC4=CC(=O)CCC4=C3[C@@H](c3ccc(N(C)C)cc3)C[C@@]21C,AC50,[1],6.9 µM (active)
same,outcome,[2],inactive
same,outcome,[3],inactive
same,outcome,[4],inactive
same,AC50,[5],2.59 µM (active)
same,outcome,[6],inactive
same,outcome,[7],inactive
CCN(CC)CCNc1ccc(CNC=O)c2sc3ccc(OC)cc3c(=O)c12,AC50,[1],9 µM (active)
same,outcome,[5],inactive
same,AC50,[6],29.3 µM (active)
CCCCCCCCCCCCc1ccccc1S(=O)(=O)O,AC50,[8],8.71 µM (active)
same,AC50,[1],25 µM (active)
CC(C)CCCCCCOC(=O)CCCCC(=O)OCCCCCCC(C)C,outcome,[2],inactive
same,outcome,[3],inactive
CCCOc1sc(C(=O)N2CCC(c3cc(CN)ccc3F)CC2)c(C)c1Br,AC50,[1],6.34 µM (active)
same,AC50,[3],23.2 µM (active)
same,AC50,[7],23.2 µM (active)
CCC(=C(c1ccc(O)cc1)c1ccc(OCCN(C)C)cc1)c1ccccc1,outcome,[3],inactive
O=c1c(-c2ccc(O)cc2)coc2cc(O)ccc12,outcome,[3],inactive
same,outcome,[6],inactive
NC(=O)N(O)[C@@H]1C=C[C@H](Oc2cccc(Oc3ccc(F)cc3)c2)C1,outcome,[1],inactive
same,outcome,[3],inactive
same,outcome,[9],inactive
O=C(OCCOCCOC(=O)c1ccccc1)c1ccccc1,outcome,[3],inactive
CCCCCCCC(=O)O,outcome,[10],inactive
same,outcome,[1],inactive
same,outcome,[5],inactive
Cc1oc(-c2ccccc2)nc1CCOc1ccc(C[C@H](Nc2ccccc2C(=O)c2ccccc2)C(=O)O)cc1,outcome,[4],inactive
O=C(O)c1ccccc1C(c1ccc(O)cc1)c1ccc(O)cc1,outcome,[3],inactive
CCC(C)(C)C1CCC(O)CC1 (centres undefined),outcome,[6],inactive
CC(=O)NC1(c2cccc(F)c2)CCN(CC[C@@]2(c3ccc(Cl)c(Cl)c3)CN(c3ccccc3)C(=O)CO2)CC1,AC50,[1],11 µM (active)
same,AC50,[3],14.5 µM (active)
same,AC50,[4],0.713 µM (active)
same,AC50,[5],10.5 µM (active)
same,AC50,[9],9.18 µM (active)
OC1CCCCC1,outcome,[2],inactive
CC(C)(C)c1ccc(O)c(C(C)(C)C)c1,AC50,[9],10.7 µM (active)
CC[C@H](C)[C@@H](C(=O)O)n1sc2ccccc2c1=O,AC50,[5],3.52 µM (active)
CN1CCC[C@H]1c1cccnc1,AC50,[10],25 µM (active)
CC[C@H](c1ccc(O)cc1)[C@@H](CC)c1ccc(O)cc1,outcome,[4],inactive
same,AC50,[5],1.77 µM (active)
same,outcome,[6],inactive
O=C(O)Cc1cc(I)c(Oc2cc(I)c(O)c(I)c2)c(I)c1,outcome,[3],inactive
same,outcome,[5],inactive
